Reference: PubChem BioAssay (NCI)
The panel holds about 83,000 compounds, 20% with a hit somewhere; the sample as a whole holds those more often.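 Interpretation: 100, growth as untreated; towards 0, rising growth inhibition; 0, no net growth; 0 to -100, cell death. Compounds scoring below 10 were considered active.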 Calls of active or inactive are those of the source.

Columns and labels:
Experiment in all cases: NCI-60 one-dose screen, 48 h (100 = growth as untreated, 0 = no growth, -100 = all killed)
Details in all cases: 10 µM unless noted
SR leukemia = tested on: SR leukemia
RPMI-8226 leukemia = tested on: RPMI-8226 leukemia
OVCAR-8 ovarian = tested on: OVCAR-8 ovarian
OVCAR-4 ovarian = tested on: OVCAR-4 ovarian
SK-OV-3 ovarian = tested on: SK-OV-3 ovarian
IGROV1 ovarian = tested on: IGROV1 ovarian
OVCAR-3 ovarian = tested on: OVCAR-3 ovarian
HS 578T breast = tested on: HS 578T breast
NCI/ADR-RES ovarian = tested on: NCI/ADR-RES ovarian
T-47D breast = tested on: T-47D breast
BT-549 breast = tested on: BT-549 breast
MDA-MB-435 melanoma = tested on: MDA-MB-435 melanoma
SW-620 colon = tested on: SW-620 colon
MCF7 breast = tested on: MCF7 breast
HCT-116 colon = tested on: HCT-116 colon
HCC-2998 colon = tested on: HCC-2998 colon
KM12 colon = tested on: KM12 colon
OVCAR-5 ovarian = tested on: OVCAR-5 ovarian

Measured: growth

COc1ccccc1Nc1nc2c(s1)C1=CC[C@H]3[C@@H]4CC[C@H]([C@H](C)CCCC(C)C)[C@@]4(C)CC[C@@H]3[C@@]1(C)CC2
inactive: SR leukemia 108% | RPMI-8226 leukemia 111% | OVCAR-8 ovarian 103% | OVCAR-4 ovarian 99.8% | SK-OV-3 ovarian 101% | IGROV1 ovarian 99.2% | OVCAR-3 ovarian 103% | HS 578T breast 105% | NCI/ADR-RES ovarian 96.1% | T-47D breast 105% | BT-549 breast 110% | MDA-MB-435 melanoma 103% | SW-620 colon 101% | MCF7 breast 113% | HCT-116 colon 102% | HCC-2998 colon 101% | KM12 colon 101%

CC1Cc2c(Cl)ncnc2N(C)c2ccc(F)cc21 (configuration not stated)
inactive: SR leukemia 95.3% | RPMI-8226 leukemia 98.4% | OVCAR-8 ovarian 91.9% | OVCAR-4 ovarian 95.4% | SK-OV-3 ovarian 89.6% | OVCAR-3 ovarian 106% | HS 578T breast 64.1% | NCI/ADR-RES ovarian 101% | T-47D breast 92.5% | BT-549 breast 108% | MDA-MB-435 melanoma 102% | SW-620 colon 106% | MCF7 breast 97.9% | HCT-116 colon 87.5% | HCC-2998 colon 103% | KM12 colon 99.9%

CCOc1ccc(NC(=O)CSc2oc(-c3ccccc3)nc2S(=O)(=O)c2ccc(F)cc2)cc1
inactive: SR leukemia 69.8% | RPMI-8226 leukemia 73% | OVCAR-8 ovarian 49.5% | SK-OV-3 ovarian 77.5% | IGROV1 ovarian 94.8% | OVCAR-3 ovarian 64.9% | HS 578T breast 74.2% | NCI/ADR-RES ovarian 67.3% | T-47D breast 63.1% | BT-549 breast 96.5% | MDA-MB-435 melanoma 88.9% | SW-620 colon 89.6% | MCF7 breast 71.4% | HCT-116 colon 21.9% | HCC-2998 colon 85.3% | KM12 colon 84.9%

Nc1ncnc2c1N=C(c1ccc3c(c1)OCO3)CC(c1cccc(Nc3ccnc4cc(Cl)ccc34)c1)N2 (configuration not stated)
active: SR leukemia 3.03% | RPMI-8226 leukemia -24% | MCF7 breast 8.54% | HCT-116 colon 6.7%
inactive: OVCAR-8 ovarian 51.1% | OVCAR-4 ovarian 60.7% | SK-OV-3 ovarian 79.2% | IGROV1 ovarian 59.4% | OVCAR-3 ovarian 67.7% | HS 578T breast 87.1% | NCI/ADR-RES ovarian 56.8% | T-47D breast 43.3% | BT-549 breast 74.5% | MDA-MB-435 melanoma 51.6% | SW-620 colon 25.4% | HCC-2998 colon 72% | KM12 colon 30.5%

COc1cc(-c2csc(NC(=O)c3cc(-n4cnc(C)c4)cc(C(F)(F)F)c3)n2)cc(OC)c1OC
inactive: SR leukemia 34% | RPMI-8226 leukemia 24.1% | OVCAR-8 ovarian 40.2% | OVCAR-4 ovarian 70.9% | SK-OV-3 ovarian 114% | IGROV1 ovarian 52% | OVCAR-3 ovarian 65% | HS 578T breast 26.7% | NCI/ADR-RES ovarian 64.9% | T-47D breast 23.5% | BT-549 breast 47.4% | MDA-MB-435 melanoma 74.8% | SW-620 colon 77.9% | MCF7 breast 61.8% | HCT-116 colon 40.4% | HCC-2998 colon 83.9% | KM12 colon 56.4%

CCOC(=O)c1ccc2[nH]c(O)c(C(=Nc3ccc(N(C)C(=O)CN4CCN(C)CC4)cc3)c3ccccc3)c2c1
active: SR leukemia -20.7% | RPMI-8226 leukemia -28.2% | OVCAR-8 ovarian -11.9% | OVCAR-4 ovarian -71.1% | SK-OV-3 ovarian -20.3% | IGROV1 ovarian -33.6% | OVCAR-3 ovarian -76.5% | HS 578T breast -5.29% | BT-549 breast -75.9% | MDA-MB-435 melanoma -42% | SW-620 colon -34.4% | MCF7 breast -63.9% | HCT-116 colon -38.8% | HCC-2998 colon -55.2%
inactive: T-47D breast 21.6%

Clc1ccc(CNc2c3ccccc3nc3ccccc23)cc1
inactive: OVCAR-8 ovarian 31.9% | SK-OV-3 ovarian 60% | IGROV1 ovarian 31.7% | OVCAR-3 ovarian 51.1% | HS 578T breast 53.8% | NCI/ADR-RES ovarian 36.7% | T-47D breast 43.4% | BT-549 breast 70.9% | MDA-MB-435 melanoma 60.7% | SW-620 colon 31% | MCF7 breast 16% | HCT-116 colon 15.7% | KM12 colon 35.6%
active: SR leukemia 2.32% | RPMI-8226 leukemia 8.02% | HCC-2998 colon -10.2%

O=C(NCCCN1CCOCC1)c1cccc(N2C(=O)/C(=C/c3ccc(F)cc3)SC2=S)c1
inactive: SR leukemia 98.9% | RPMI-8226 leukemia 102% | OVCAR-8 ovarian 100% | OVCAR-4 ovarian 93.8% | SK-OV-3 ovarian 108% | IGROV1 ovarian 90.7% | OVCAR-3 ovarian 99.5% | HS 578T breast 82.2% | NCI/ADR-RES ovarian 98.5% | T-47D breast 91.7% | BT-549 breast 96.8% | MDA-MB-435 melanoma 95.3% | SW-620 colon 95.9% | MCF7 breast 92.9% | HCT-116 colon 96.7% | HCC-2998 colon 97.1% | KM12 colon 99.6%

O=[N+]([O-])c1ccc(S(=O)(=O)N2CCN(C3=NS(=O)(=O)c4ccccc4N3c3ccccc3)CC2)cc1
inactive: SR leukemia 40.5% | RPMI-8226 leukemia 58.7% | OVCAR-8 ovarian 93.1% | SK-OV-3 ovarian 102% | IGROV1 ovarian 97% | OVCAR-3 ovarian 94.4% | HS 578T breast 109% | NCI/ADR-RES ovarian 92.9% | T-47D breast 115% | BT-549 breast 99.8% | MDA-MB-435 melanoma 97.2% | SW-620 colon 103% | MCF7 breast 101% | HCT-116 colon 91.2% | HCC-2998 colon 91.3% | KM12 colon 110%

CC(=O)N(N=Nc1ccccc1)c1cccc2ccccc12
inactive: SR leukemia 74.1% | RPMI-8226 leukemia 102% | OVCAR-8 ovarian 84.1% | OVCAR-5 ovarian 75.8% | SK-OV-3 ovarian 82.7% | OVCAR-3 ovarian 125% | HS 578T breast 101% | NCI/ADR-RES ovarian 78.5% | T-47D breast 84.7% | BT-549 breast 69.5% | MDA-MB-435 melanoma 97.8% | SW-620 colon 55.8% | MCF7 breast 76.8% | HCT-116 colon 56.4% | KM12 colon 108%

Cc1nc(N2CCOCC2)sc1S(N)(=O)=O
inactive: SR leukemia 98.3% | RPMI-8226 leukemia 102% | OVCAR-8 ovarian 103% | OVCAR-4 ovarian 112% | SK-OV-3 ovarian 102% | IGROV1 ovarian 99.4% | OVCAR-3 ovarian 102% | HS 578T breast 100% | NCI/ADR-RES ovarian 102% | T-47D breast 93% | BT-549 breast 98.1% | MDA-MB-435 melanoma 105% | SW-620 colon 91.5% | MCF7 breast 93.5% | HCT-116 colon 103% | HCC-2998 colon 104% | KM12 colon 94.1%

COC(=O)c1c2c(c(C)[n+]([O-])c1C)C(=O)C=C(NCc1ccc(Br)cc1)C2=O
active: SR leukemia 1.3% | RPMI-8226 leukemia -28.3% | OVCAR-8 ovarian 1.05% | OVCAR-4 ovarian -92.8% | SK-OV-3 ovarian -10.7% | IGROV1 ovarian -53.4% | OVCAR-3 ovarian -73.4% | HS 578T breast -7.62% | NCI/ADR-RES ovarian -8.51% | T-47D breast -42.8% | BT-549 breast -93.5% | MDA-MB-435 melanoma -92.8% | SW-620 colon -17.2% | MCF7 breast -56.9% | HCT-116 colon -17.2% | KM12 colon -11.3%

COc1cc(-n2cc(-c3cc(O)c(C/C=C(\C)CCC=C(C)C)c(O)c3)nn2)cc2c1O[C@]1(C)CC[C@@H](O)C(C)(C)[C@H]1C2
active: SR leukemia 4.49% | RPMI-8226 leukemia -17.8% | OVCAR-3 ovarian -19.6% | T-47D breast 5.7% | MCF7 breast 7.25% | HCT-116 colon 8.36%
inactive: OVCAR-8 ovarian 16.4% | OVCAR-4 ovarian 37.9% | SK-OV-3 ovarian 34.8% | HS 578T breast 19.6% | NCI/ADR-RES ovarian 17.3% | MDA-MB-435 melanoma 16.6% | SW-620 colon 11.7% | HCC-2998 colon 10.2% | KM12 colon 15.9%

CC(C)(C)n1cc(-c2ccnc(NCCNS(=O)(=O)c3cccc(F)c3)c2)c(-c2ccccc2)n1
inactive: SR leukemia 32.6% | RPMI-8226 leukemia 61% | OVCAR-8 ovarian 87.9% | OVCAR-4 ovarian 72.7% | SK-OV-3 ovarian 102% | OVCAR-3 ovarian 101% | HS 578T breast 92.9% | NCI/ADR-RES ovarian 89.5% | T-47D breast 44.2% | BT-549 breast 93% | MDA-MB-435 melanoma 99.8% | SW-620 colon 94.2% | MCF7 breast 67.8% | HCT-116 colon 79% | HCC-2998 colon 91% | KM12 colon 93.5%

CCCCC(=O)Nc1ncc(Cc2ccc(Cl)cc2)s1
active: MDA-MB-435 melanoma 0.64%
inactive: SR leukemia 33.5% | RPMI-8226 leukemia 86.2% | OVCAR-8 ovarian 84.9% | OVCAR-4 ovarian 80% | SK-OV-3 ovarian 79.1% | IGROV1 ovarian 66.5% | OVCAR-3 ovarian 68.3% | HS 578T breast 72.9% | NCI/ADR-RES ovarian 48.4% | T-47D breast 56.4% | BT-549 breast 65% | SW-620 colon 37.7% | MCF7 breast 37.4% | HCT-116 colon 53.6% | HCC-2998 colon 65.8% | KM12 colon 38.8%

N#Cc1c(-c2ccc(Cl)cc2)nc(NN=Cc2cccc(O)c2)nc1N1CCOCC1
inactive: RPMI-8226 leukemia 37.4% | OVCAR-8 ovarian 65.4% | OVCAR-4 ovarian 72.4% | SK-OV-3 ovarian 98% | IGROV1 ovarian 64.9% | OVCAR-3 ovarian 77.7% | HS 578T breast 89.4% | NCI/ADR-RES ovarian 64.9% | T-47D breast 64.6% | BT-549 breast 73.1% | MDA-MB-435 melanoma 87% | SW-620 colon 64.8% | MCF7 breast 60.1% | HCT-116 colon 57.9% | HCC-2998 colon 103% | KM12 colon 81%
active: SR leukemia 4.7%

CCNc1nc(-c2ccc(Cl)c(OC)c2)c(-c2ccnc(NCCCNS(=O)(=O)c3ccc(Cl)cc3)n2)s1
inactive: SR leukemia 43.4% | RPMI-8226 leukemia 45.9% | OVCAR-8 ovarian 51% | OVCAR-4 ovarian 83% | SK-OV-3 ovarian 42.1% | IGROV1 ovarian 56.1% | OVCAR-3 ovarian 81.2% | HS 578T breast 64.3% | NCI/ADR-RES ovarian 77.6% | T-47D breast 37.4% | BT-549 breast 52% | MDA-MB-435 melanoma 24.8% | SW-620 colon 80.9% | MCF7 breast 66.3% | HCT-116 colon 42.4% | HCC-2998 colon 102% | KM12 colon 65.3%
